Results reported in PubChem BioAssay AID2108 (National Center for Advancing Translational Sciences (NCATS), 2009).
Results filed as inconclusive are left out. The call rests on the fitted dose curve; in most records, active means well fitted curve in the direction sought with a large enough effect; inconclusive means small, poorly fitted or top-dose-only effect, or effect the other way, or another doubt; inactive means no such curve, though single readings can be large or run the other way. Non-standard residues stand in square brackets, D forms with d. Residues, ends and D or L forms follow the SMILES beside them. *: point of attachment. Nle = CCCC[C@H](N)C(=O)O; Boc = CC(C)(C)OC(=O)*

What follows are compounds tested against Alpha-galactosidase A (Homo sapiens) (UniProt P06280) (assay: Confirmation of Inhibitors of Human alpha-Galactosidase Using Spleen Homogenate). Settings: alpha-galactosidase enzyme activity; series mostly up to 56.2 µM; activity change: at the top concentration.
Alpha-galactosidase A (Homo sapiens), sequence (P06280 32-429 limits assumed): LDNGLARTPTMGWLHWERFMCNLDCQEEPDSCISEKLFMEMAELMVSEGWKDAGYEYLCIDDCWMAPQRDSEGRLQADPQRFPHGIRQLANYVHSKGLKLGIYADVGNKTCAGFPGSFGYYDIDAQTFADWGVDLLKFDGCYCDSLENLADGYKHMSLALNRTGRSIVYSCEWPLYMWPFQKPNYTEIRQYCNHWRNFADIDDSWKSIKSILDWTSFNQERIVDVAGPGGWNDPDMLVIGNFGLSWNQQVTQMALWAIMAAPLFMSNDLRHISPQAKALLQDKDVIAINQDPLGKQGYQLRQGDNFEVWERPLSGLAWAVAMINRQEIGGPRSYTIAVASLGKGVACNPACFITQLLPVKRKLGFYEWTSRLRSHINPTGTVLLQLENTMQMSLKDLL
Excerpt: NIH Chemical Genomics Center [NCGC]
NIH Molecular Libraries Probe Production Centers Network [MLPCN]
Assay Submitter (PI): Wei Zheng
Alpha-galactosidase is a homodimeric glycoprotein that hydrolyzes the terminal alpha-galactosyl moieties from glycolipids and glycoproteins. Deficiency of this enzyme results in Fabry Disease with progressive accumulation of globotriaosylceramide and other glycosphingolipids in vascular endothelial cells that causes renal failure, myocardial infarction and stroke, and premature death in patients. It has been reported that the improper folding and trafficking of alpha-galactosidase resulting from genetic mutations may account for a significant number of Fabry patients. […] We optimized this alpha-galactosidase assay in 1536-well plate format for identification of novel small molecule inhibitors or activators with structures other than the sugar analogs in order to develop new pharmacological chaperones. In particular, this assay is directed towards discovering compounds active in more natural setting, tissue homogenate, that may have been missed by screens of the purified enzyme under more stringent conditions. This assay attempted to confirm hits from the primary screening.
NCGC Assay Protocol Summary:
This is a fluorogenic enzyme assay with 4-methylumbelliferyl-alpha-D-galactopyranoside as the substrate and human spleen homogenate containing alpha-galactosidase as the enzyme preparation. Upon hydrolysis of this fluorogenic substrate, the resulting product, 4-methylumbelliferone (which excites at 365 nm and emits at 440 nm) can be detected by a fluorescence plate reader. Data were normalized to the controls for basal activity (without enzyme) and 100% activity (with enzyme). The AC50 values were determined from concentration-response data modeled with the standard Hill equation.
Assay buffer: 50 mM citric acid (titrated with potassium phosphate to pH 5.0), 0.01% Tween-20 (pH 5.0 is an optimal condition for this enzyme assay)
1536-well assay protocol for the alpha-galactosidase from human spleen homogenate:
(1) Add 2 ul/well spleen homogenate (1 ug)
(2) Add 23 nL compounds in DMSO solution. The final titration was 0.5 nM to 58 uM.
(3) Add 2 ul of substrate (1 mM final)
(4) Incubate at 37C for 40 min
(5) Add 2 ul stop solution (1M NaOH and 1M Glycine mixture, pH 10)
(6) Detect the assay plate in a ViewLux plate reader (PerkinElmer) with Ex=365 nm and Em=440nm.
Keywords: Alpha-galactosidase, Fabry Disease, pharmacological chaperone, chaperone therapy, high throughput screening, alpha- galactosidase inhibitor, MLSMR, MLSCN, NIH Roadmap, qHTS and NCGC
Further: 0% is about no effect.

Activity change, inactive:
CC(=O)N1CCN(c2ccc(NCc3ccc(C(C)C)cc3)cc2)CC1 -2.87%
OCCN1CC(O)C(O)C(O)C1CO (stereo not given) -3.46%
CC(=O)N1CCN(c2ccc(NCc3ccc4c(c3)OCO4)cc2)CC1 -12.3%
CCCC[C@H](NC(=O)[C@@H]1CCCN1C(=O)[C@H]1CCCN1C(=O)[C@H](Cc1ccccc1)NC(=O)[C@@H](Cc1c[nH]c2ccccc12)NC(=O)[C@H](C)NC(=O)[C@H](CCCN=C(N)N)NC(=O)OC(C)(C)C)C(N)=O (Boc-RA[dW]F[dP]P[Nle]-NH2) 1.41%
COc1ccc(NS(=O)(=O)c2ccc(O)c(NC(=O)c3cc4c(C)nn(-c5ccc(F)cc5)c4s3)c2)cc1 -4.99%
CC(C)(C)OC(=O)NCCCC[C@H](NC(=O)c1nc[nH]c1C(=O)NCc1ccccc1)C(=O)OC(C)(C)C -8.24%
COc1cc(C2C(C(=O)c3ccco3)=C(O)C(=O)N2CC2CCCO2)ccc1O (stereo not given) -5.75%
O=S(=O)(c1ccc(F)cc1)N1CCOCC1 2.82%
Nc1ccc(S(=O)(=O)N2CCOCC2)cc1 12.2%
CCc1ccc(-c2nc(-c3cc4ccc(OC(C)=O)cc4oc3=O)sc2C)cc1 2.98%
CC(=O)c1ccc(S(=O)(=O)N2CCOCC2)cc1 3.77%
COc1ccc(Cc2nnc(NC(=O)CSc3ccc(Cl)cc3)s2)cc1 1.59%
Cc1cc(C)nc(SCc2cc(=O)c(OC(=O)c3ccco3)co2)n1 2.16% [at 23.6 µM]
CCNc1sc(C(=O)c2cccs2)c(N)c1-c1nc2ccccc2s1 5.31%
O=S(=O)(c1cccc(Cl)c1)N1CCOCC1 1.69%
O=C1CC(c2ccccc2)Cc2nc(NCc3ccco3)ncc21 (stereo not given) -2.65%
CCOc1c(Br)cc(CNc2ccc(N3CCN(C(C)=O)CC3)cc2)cc1OC -1.36%
O=S(=O)(c1ccc(Br)cc1)N1CCOCC1 9.71%
COc1ccccc1NC(=O)c1ccc(Br)o1 2.69% [at 23.6 µM]
COc1ccc(S(=O)(=O)N2CCOCC2)cc1 0.0857%
COc1cc([C@@H]2c3cc4c(cc3[C@@H](OC3OC5COC(C)OC5C(O)C3O)[C@H]3COC(=O)[C@H]23)OCO4)cc(OC)c1O (stereo not given in full) -6.56%
CC(C)Cn1c(SCC(=O)N2CCN(S(=O)(=O)c3ccccc3)CC2)nc2ccccc21 6.92%
Cc1[nH]n(C(N)=S)c(=O)c1N=Nc1ccc2ccccc2c1 3.36%
CSc1ccccc1NC(=O)CN(C)CC(=O)NCc1ccccc1 1.93% [at 23.6 µM]
CC(C)NCC(O)COc1cccc2[nH]ccc12 (stereo not given) -0.401%
O=C(CSc1ccccc1)Nc1nnc(/C=C/c2ccccc2)s1 20%
Cc1ccc(S(=O)(=O)NN2C(=O)/C(=C\c3ccc(Cl)cc3)SC2=S)cc1 -6.49%
O=c1oc2ccccc2cc1-c1csc(Cc2nc3c(s2)CCCC3)n1 8.5%
Nc1cnc(Nc2ccc(Br)cc2)nc1N -1.95%
O=C(c1ccccc1)N1CCN(C(=O)c2ccccc2)CC1 10.9%
Cc1cnc(C(=O)Nc2cc(S(=O)(=O)N3CCOCC3)ccc2N2CCN(C)CC2)cn1 1.16%
COc1ccccc1NCC(=O)n1nc(C)cc1C -2.77%
COc1ccc(-c2cc(=O)c(C(=O)c3ccc(C)cc3)n[nH]2)cc1 4.97% [at 23.6 µM]
CN(C)C=Nc1nc2ccccc2nc1N1CCCC1 12.4% [at 23.6 µM]
O=C(NCC1CCOCC1)c1ccc2nc(Cc3cccc(Cl)c3)oc2c1 -6.97%
CC1OC(OC2C(CO)OC(OC3C(CO)OC(O)C(O)C3O)C(O)C2O)C(O)C(O)C1NC1C=C(CO)C(O)C(O)C1O (stereo not given) -3.24%
COCCSc1nc(N)c2c3c(sc2n1)CN(C)CC3 3.09%
COc1ccc(/C=C(/NC(=O)c2ccccc2)C(=O)NC(Cc2c[nH]c3ccccc23)C(=O)O)cc1 (stereo not given) -6.83%
O=c1ccc2cc(O)c(O)cc2o1 5.16%
COc1cc(CNc2ccc(N3CCOCC3)cc2)cc(Br)c1OC -3.63%
